Test results reported in PubChem BioAssay (Tox21).
Records with an inconclusive call do not appear. Unmarked numbers belong to inactive results. The source made the active and inactive calls. Calls follow the shape of the dose curve; as a rule, active = well fitted cell-killing curve with a large enough effect in the repeat runs; inconclusive = weak or mixed curves, or effect the other way; inactive = no such curve, though single readings can be large or run the other way.

Assay: qHTS assay to identify small molecule agonists of the estrogen receptor alpha (ER-alpha) signaling pathway in the presence of an antagonist - cell viability counter screen (AID 1259386);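 also: cells exposed to compounds for 22 h at 37 °C before the viability read; nearly all actives have a fitted effect of over 30% in size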
Conditions: VM7Luc4E2 viability, CellTiter-Fluor fluorescence, 22 h; series mostly up to 92.4 µM; activity change, negative = cytotoxicity: at the top concentration
Text: National Center for Advancing Translational Sciences [NCATS]
NIH Chemical Genomics Center [NCGC]
U.S. Environmental Protection Agency [EPA]
National Institutes of Environmental Health Sciences [NIEHS]
National Toxicology Program [NTP]
U.S. Food and Drug Administration [FDA]
Estrogen receptor (ER), a member of nuclear hormone receptor plays an important role in development, metabolic homeostasis and reproduction. Two subtypes of ER, ER-alpha and ER-beta, have similar expression patterns with some uniqueness in both types. Endocrine disrupting chemicals (EDCs) and their interactions with steroid hormone receptors like ER causes disruption of normal endocrine function. Therefore, it is important to understand the effect of environmental chemicals in ER signaling pathway. For identifying ER agonists, VM7Luc4E2 cell line has been used in the current assay.
VM7Luc4E2 cell line (provided by Denison MS, University of California) endogenously expresses full-length ER-alpha and is stably transfected with a plasmid containing four estrogen responsive elements (ERE) upstream of a luciferase reporter gene. This current screening for measuring luciferase reporter gene activity using VM7Luc4E2 cells against Tox21 10K library collection is a confirmation study on agonist mode screening in presence of ER-antagonist (ICI-182,780) at 10.0nM final concentration. The cytotoxicity of the compounds was tested in parallel by measuring the cell viability using CellTiter-Fluor assay system (Promega, Madison, WI) in the same wells.
Tox21 Assay Protocol Summary:
VM7Luc4E2 cells were cultured in phenol red free assay medium containing 10% charcoal stripped FBS for 5 days prior to the assay. The cells were dispensed at 4,000 cells in 4uL of assay medium per well into white wall/solid-bottom 1536-well plates (Corning Life Sciences, Corning, NY) using a Multidrop Combi (Thermo Fisher Scientific Inc., Waltham, MA) dispenser. After the assay plates were incubated at 37C and 5% CO2 for 24hr, 1uL of 10.0nM (final concentration) ICI-182,780 or assay buffer was added using two separate tips of Flying Reagent Dispenser (FRD, Aurora Discovery, San Diego, CA). Then 23nL of compounds dissolved in DMSO at 15 concentrations and positive controls or DMSO only was transferred to the assay plates by a Pintool station (Wako, San Diego, CA). The assay plates were incubated at 37C and 5% CO2 for 22hr. After 21hr incubation at 37C, 1uL/well CellTiter-Fluor reagent (Promega Corporation, Madison, WI) was added to each well using FRD and after 1hr incubation at 37C and 5% CO2, the fluorescence signal was measured on ViewLux plate reader (PerkinElmer, Shelton, CT).
% is scaled to controls: 0 for no effect and ±100 for the full control effect; potency is read from the fitted curve at half-maximal effect.

Structure (SMILES)	activity change, negative = cytotoxicity	Potency
CC(=O)CC(c1ccc(Cl)cc1)c1c(O)c2ccccc2oc1=O (stereo not given)	0.295%	–
CCCCOC(=O)c1ccccc1N	-5.48%	–
CCOP(=S)(OCC)SCSP(=S)(OCC)OCC	0.642%	–
CC(C)CC(N(C)C)C1(c2ccc(Cl)cc2)CCC1 (stereo not given)	-0.454% [at 42.5 µM]	–
Fc1cc(Br)ccc1CBr	0.0058% [at 42.5 µM]	–
N#CC(Cl)(Cl)Cl	1.75%	–
CCCCC(=O)Cl	1.81%	–
O=c1oc2ccccc2c(O)c1C1CCCc2ccccc21 (stereo not given)	1.43%	–
CC(C)COP(=O)(OCC(C)C)OCC(C)C	-21.7%	–
CCCSP(=S)(OCC)Oc1ccc(Cl)cc1Cl (stereo not given)	3.89%	–
[Cl][Sn]([Cl])([Cl])[Cl]	2.22%	–
Cc1ncsc1CCCl	3.96% [at 42.5 µM]	–
ClC(Cl)Br	1.12%	–
CC(C)(C)NCC(O)c1cc(Cl)c(N)c(Cl)c1 (stereo not given)	–	21.1 µM (active)
C#C[C@]1(O)C=C[C@H]2[C@@H]3CCC4=CC(=O)CC[C@@H]4[C@H]3CC[C@@]21CC	6.76% [at 42.5 µM]	–
CCN(CC)C(=O)[C@@H]1C=C2c3cccc4[nH]cc(c34)C[C@H]2N(C)C1	–	56.7 µM (active)
NC(=O)c1cc([N+](=O)[O-])cc([N+](=O)[O-])c1	3.37% [at 42.5 µM]	–
COc1cc(OC)nc(NC(=O)NS(=O)(=O)c2ncccc2OCC(F)(F)F)n1	-0.126%	–
ClCCCN1CCN(c2cccc(Cl)c2)CC1	3.93% [at 42.5 µM]	–
CN1CCC(N(Cc2ccccc2)c2ccccc2)CC1	-0.537% [at 42.5 µM]	–

Structure (SMILES)	activity change, negative = cytotoxicity	Potency
C=CC1CC=CCC1 (stereo not given)	1.38%	–
OC(c1ccccc1)(c1ccccc1)C1CCNCC1	0.124% [at 42.5 µM]	–
COc1cccc2c1cc([N+](=O)[O-])c1c(C(=O)O)cc3c(c12)OCO3	–	61.1 µM (active)
COCC(=O)N(c1c(C)cccc1C)N1CCOC1=O	1.12%	–
CCOC(=O)NC(=S)Nc1ccccc1NC(=S)NC(=O)OCC	11.9%	–
C[C@]1(O)CC[C@H]2[C@@H]3CCC4=CC(=O)CC[C@]4(C)[C@@]3(F)[C@@H](O)C[C@@]21C	-0.127%	–
COP(N)(=S)Oc1ccccc1C(=O)OC(C)C (stereo not given)	1.17%	–
CC1CCC(=O)O1 (stereo not given)	-3.42%	–
CC(C)CP(=S)(S)CC(C)C	1.34%	–
CCS(=O)(=O)CCSP(=O)(OC)OC	-5.11%	–
O=C(Oc1ccc(Br)cc1)N1CCN2CCC1CC2	-0.834%	–
O=C(CCN1CC1)OCC(CO)(COC(=O)CCN1CC1)COC(=O)CCN1CC1	-0.0508%	–
CN1CCN(C(=O)O[C@H]2c3nccnc3C(=O)N2c2ccc(Cl)cn2)CC1	-8.34% [at 42.5 µM]	–
CC1(C(=O)Nc2ccc(O)c(Cl)c2Cl)CCCCC1	-7.42%	–
C[C@@H]1CN(C2CCC(C#N)(c3ccc(F)cc3)CC2)CC[C@]1(C(=O)O)c1ccccc1 (stereo not given in full)	6.96% [at 42.5 µM]	–
CSc1nc(N=[N+]=[N-])nc(NC(C)C)n1	0%	–
CCCSC(=O)N(CCC)CCC	4.78%	–
O=CNC(N1CCN(C(NC=O)C(Cl)(Cl)Cl)CC1)C(Cl)(Cl)Cl (stereo not given)	0.269%	–
c1cc[c]([Hg][c]2ccccc2)cc1	1.17%	–
C1CCC(C2CCCCC2)CC1	-8.61%	–
